Source: PubChem BioAssay (Tox21)
A structure can be active in one record and inactive in another. Calls of active or inactive are those of the source. Entries that show only a call come without a potency. Unless noted, the call rests on the fitted dose curve. Positions of bridges follow the written chain, without caps; N, C: chain ends. Non-standard residues stand in square brackets, D forms with d. Residues, ends and D or L forms follow the SMILES beside them. *: point of attachment. X1 = CC[C@@H](C)[C@@H](N)C1=N[C@H](C(=O)*)CS1; d(aIle) = CC[C@H](C)[C@@H](N)C(=O)O; dOrn = NCCC[C@@H](N)C(=O)O

target: Estrogen receptor (Homo sapiens) (UniProt P03372); experiment: qHTS assay to identify small molecule agonists of the estrogen receptor alpha (ER-alpha) signaling pathway (AID 743075); details: HEK293 ER-alpha-UAS-bla, beta-lactamase FRET ratio, 18 h; series mostly up to 70.1 µM;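 further: HEK293 GripTite cells with ER-alpha and UAS-driven beta-lactamase reporter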
Potency means the concentration at half of the fitted maximal effect.

Estrogen receptor (Homo sapiens), sequence (P03372 whole entry, looked up): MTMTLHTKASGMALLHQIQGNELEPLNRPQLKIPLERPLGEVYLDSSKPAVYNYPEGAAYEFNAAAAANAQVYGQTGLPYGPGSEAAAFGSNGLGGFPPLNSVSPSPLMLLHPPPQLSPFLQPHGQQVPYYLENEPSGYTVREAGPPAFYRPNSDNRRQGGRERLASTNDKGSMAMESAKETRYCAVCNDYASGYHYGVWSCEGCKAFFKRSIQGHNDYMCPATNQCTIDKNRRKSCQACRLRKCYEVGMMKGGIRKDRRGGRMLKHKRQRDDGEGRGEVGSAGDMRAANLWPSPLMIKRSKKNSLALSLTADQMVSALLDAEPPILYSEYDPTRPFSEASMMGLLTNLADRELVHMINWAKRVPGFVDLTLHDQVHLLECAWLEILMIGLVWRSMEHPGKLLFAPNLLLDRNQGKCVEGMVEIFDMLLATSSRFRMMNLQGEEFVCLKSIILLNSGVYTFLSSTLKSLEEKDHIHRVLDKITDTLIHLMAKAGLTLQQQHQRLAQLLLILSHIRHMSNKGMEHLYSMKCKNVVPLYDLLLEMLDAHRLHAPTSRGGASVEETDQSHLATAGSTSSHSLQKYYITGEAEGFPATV

SMILES | Potency
CC(=O)O[C@H]1C[C@@H]2CC[C@@H]3[C@H](CC[C@@]4(C)[C@H]3C[C@H]([N+]3(C)CCCCC3)[C@@H]4OC(C)=O)[C@@]2(C)C[C@@H]1[N+]1(C)CCCCC1 | inactive
CCN(CC)CCOC[C@H]1O[C@@H](O)[C@H](OCCN(CC)CC)[C@@H](O)[C@@H]1O | inactive
CCOC(=O)COc1ccc2c(=O)cc(-c3ccccc3)oc2c1 | inactive
CC[C@@H](C)[C@H](N)C(=O)O | inactive
CCCCCCCCCCCC[n+]1ccc2ccccc2c1 | inactive
O=C1CC[C@@H](C(=O)N[C@H]2C[C@@H]2c2ccccc2)N1 | inactive
CC(C)(C)C(=O)OCC(=O)[C@H]1CC[C@H]2[C@@H]3CCC4=CC(=O)CC[C@]4(C)[C@H]3CC[C@]12C | inactive
NC[C@H]1O[C@H](O[C@H]2[C@H](O)[C@@H](O[C@H]3O[C@H](CO)[C@@H](O)[C@H](N)[C@H]3O)[C@H](N)C[C@@H]2N)[C@H](N)C[C@@H]1O | inactive
C/C(=C\C(=O)OCCCCCCCCC(=O)O)C[C@@H]1OC[C@H](C[C@@H]2O[C@H]2[C@@H](C)[C@H](C)O)[C@@H](O)[C@H]1O | inactive
Cc1cc(Br)ccc1NC(=O)CCl | inactive
O=P(O)(O)C(O)(Cn1ccnc1)P(=O)(O)O | inactive
CCOc1ccc(S(=O)(=O)O)c2cccnc12 | 23.9 µM [inconclusive] (active)
CC(=NCc1ccccc1)c1ccccc1O | inactive
CC(=O)OCC(=O)[C@@]1(O)CC[C@H]2[C@@H]3CCC4=CC(=O)CC[C@]4(C)C3=CC[C@@]21C | inactive
O=C(O)/C=C/C(=O)Nc1ccc(S(=O)(=O)Nc2nccs2)cc1 | inactive
CC[C@@H](C)[C@@H](N)C1=N[C@H](C(=O)N[C@@H](CC(C)C)C(=O)N[C@@H](CCC(=O)O)C(=O)N[C@@H](C(=O)N[C@@H]2CCCCNC(=O)[C@@H](CC(N)=O)NC(=O)[C@@H](CC(=O)O)NC(=O)[C@@H](Cc3cnc[nH]3)NC(=O)[C@@H](Cc3ccccc3)NC(=O)[C@@H]([C@H](C)CC)NC(=O)[C@@H](CCCN)NC2=O)[C@@H](C)CC)CS1 (X1-LE[d(aIle)][dK][dOrn][dI][dF][dH][dD][dN]; lactam 4-C) | inactive
Cc1c(N)nc([C@H](CC(N)=O)NC[C@H](N)C(N)=O)nc1C(=O)N[C@H](C(=O)N[C@H](C)[C@@H](O)[C@H](C)C(=O)N[C@H](C(=O)NCCc1nc(-c2nc(C(=O)NCCCCN=C(N)N)cs2)cs1)[C@@H](C)O)[C@@H](O[C@@H]1O[C@@H](CO)[C@@H](O)[C@H](O)[C@@H]1O[C@H]1O[C@H](CO)[C@@H](O)[C@H](OC(N)=O)[C@@H]1O)c1cnc[nH]1 | inactive
NC(N)=NCCCCN=C(N)N | 5.35 µM [inconclusive] (active)
COc1ccc(/C=N/NC(=O)c2ccncc2)c(C(=O)O)c1OC | inactive
O=C1CCC(c2ccc(-n3ccnc3)cc2)=NN1 | inactive
Cc1cnc(C(=O)O)c[n+]1[O-] | inactive
NCC(O)CC(=O)O (stereo not given) | inactive
O=C(N[C@H](CO)[C@H](O)c1ccc([N+](=O)[O-])cc1)C(Cl)Cl | inactive
O=C(CCCN1CCN2CCCC2C1)c1ccc(F)cc1 (stereo not given) | inactive
Nc1nc(/C(=C/CC(=O)O)C(=O)N[C@@H]2C(=O)N3C(C(=O)O)=CCS[C@H]23)cs1 | inactive
O=C1c2ccccc2CN2C(=O)c3ccccc3CN12 | inactive

target: Estrogen receptor (Homo sapiens) (UniProt P03372); experiment: qHTS assay to identify small molecule agonists of the estrogen receptor alpha (ER-alpha) signaling pathway using the BG1 cell line (AID 743079; active means well fitted activation curve with a large enough effect in the repeat runs; inconclusive means weak or mixed curves, or effect the other way; inactive means no such curve, though single readings can be large or run the other way; further: nearly all actives have a fitted effect of over 20% in size); details: BG1Luc4E2 cells, ERE-luciferase agonist, 22 h; series mostly up to 70.3 µM

SMILES | Potency
CC(=O)O[C@H]1C[C@@H]2CC[C@@H]3[C@H](CC[C@@]4(C)[C@H]3C[C@H]([N+]3(C)CCCCC3)[C@@H]4OC(C)=O)[C@@]2(C)C[C@@H]1[N+]1(C)CCCCC1 | inactive
CCN(CC)CCOC[C@H]1O[C@@H](O)[C@H](OCCN(CC)CC)[C@@H](O)[C@@H]1O | inactive
CCOC(=O)COc1ccc2c(=O)cc(-c3ccccc3)oc2c1 | inactive
CC[C@@H](C)[C@H](N)C(=O)O | 26.6 µM (active)
O=C1CC[C@@H](C(=O)N[C@H]2C[C@@H]2c2ccccc2)N1 | inactive
NC[C@H]1O[C@H](O[C@H]2[C@H](O)[C@@H](O[C@H]3O[C@H](CO)[C@@H](O)[C@H](N)[C@H]3O)[C@H](N)C[C@@H]2N)[C@H](N)C[C@@H]1O | inactive
C/C(=C\C(=O)OCCCCCCCCC(=O)O)C[C@@H]1OC[C@H](C[C@@H]2O[C@H]2[C@@H](C)[C@H](C)O)[C@@H](O)[C@H]1O | inactive
O=P(O)(O)C(O)(Cn1ccnc1)P(=O)(O)O | inactive
CCOc1ccc(S(=O)(=O)O)c2cccnc12 | 6.68 µM (active)
CC(=NCc1ccccc1)c1ccccc1O | inactive
CC(=O)OCC(=O)[C@@]1(O)CC[C@H]2[C@@H]3CCC4=CC(=O)CC[C@]4(C)C3=CC[C@@]21C | 29.8 µM (active)
O=C(O)/C=C/C(=O)Nc1ccc(S(=O)(=O)Nc2nccs2)cc1 | inactive
O=C(O)c1cc2cc(Cc3cccnc3)ccc2o1 | 18.8 µM (active)
CC[C@@H](C)[C@@H](N)C1=N[C@H](C(=O)N[C@@H](CC(C)C)C(=O)N[C@@H](CCC(=O)O)C(=O)N[C@@H](C(=O)N[C@@H]2CCCCNC(=O)[C@@H](CC(N)=O)NC(=O)[C@@H](CC(=O)O)NC(=O)[C@@H](Cc3cnc[nH]3)NC(=O)[C@@H](Cc3ccccc3)NC(=O)[C@@H]([C@H](C)CC)NC(=O)[C@@H](CCCN)NC2=O)[C@@H](C)CC)CS1 (X1-LE[d(aIle)][dK][dOrn][dI][dF][dH][dD][dN]; lactam 4-C) | 4.03 µM (active) and inactive
Cc1c(N)nc([C@H](CC(N)=O)NC[C@H](N)C(N)=O)nc1C(=O)N[C@H](C(=O)N[C@H](C)[C@@H](O)[C@H](C)C(=O)N[C@H](C(=O)NCCc1nc(-c2nc(C(=O)NCCCCN=C(N)N)cs2)cs1)[C@@H](C)O)[C@@H](O[C@@H]1O[C@@H](CO)[C@@H](O)[C@H](O)[C@@H]1O[C@H]1O[C@H](CO)[C@@H](O)[C@H](OC(N)=O)[C@@H]1O)c1cnc[nH]1 | inactive
NC(N)=NCCCCN=C(N)N | 0.473 µM (active)
COc1ccc(/C=N/NC(=O)c2ccncc2)c(C(=O)O)c1OC | inactive
O=C1CCC(c2ccc(-n3ccnc3)cc2)=NN1 | inactive
Cc1cnc(C(=O)O)c[n+]1[O-] | inactive
NCC(O)CC(=O)O (stereo not given) | 16.8 µM (active)
O=C(N[C@H](CO)[C@H](O)c1ccc([N+](=O)[O-])cc1)C(Cl)Cl | inactive
O=C(CCCN1CCN2CCCC2C1)c1ccc(F)cc1 (stereo not given) | inactive
Nc1nc(/C(=C/CC(=O)O)C(=O)N[C@@H]2C(=O)N3C(C(=O)O)=CCS[C@H]23)cs1 | inactive
O=C1c2ccccc2CN2C(=O)c3ccccc3CN12 | inactive
